Several values for one entry are separate records, joined by “and”; a condition that tells them apart may be missing. Equal values may be shown once. Results filed as inconclusive are left out. Values without a mark were called inactive. Activity calls are given as the source filed them. Unless noted, calls follow the shape of the dose curve; as a rule, active = well fitted curve in the direction sought with a large enough effect in the repeat runs; inconclusive = weak or mixed curves; inactive = no such curve, though single readings can be large; an effect the other way counts as inactive or inconclusive.
biological target: Nuclear receptor subfamily 1 group I member 3 (Homo sapiens) (UniProt Q14994); assay: qHTS assay to identify small molecule agonists of the constitutive androstane receptor (CAR) signaling pathway (AID 1224839); settings: HepG2 hCAR CYP2B6-luciferase, agonist mode, 24 h; series mostly up to 92.4 µM; activation: at the top concentration;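 also: HepG2 cells stably carrying human CAR and a CYP2B6 luciferase reporter; nearly all actives have a fitted effect of over 15% in size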
How it was run: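 Luminescence read-out (ONE-Glo, 30 min, room temperature) from double-stable HepG2-CYP2B6-hCAR cells exposed 24 h to 15-point compound series in presence of 0.75 uM PK11195 final.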
% is scaled to controls: 0 for no effect and ±100 for the full control effect.

Nuclear receptor subfamily 1 group I member 3 (Homo sapiens), sequence (Q14994 whole entry, looked up): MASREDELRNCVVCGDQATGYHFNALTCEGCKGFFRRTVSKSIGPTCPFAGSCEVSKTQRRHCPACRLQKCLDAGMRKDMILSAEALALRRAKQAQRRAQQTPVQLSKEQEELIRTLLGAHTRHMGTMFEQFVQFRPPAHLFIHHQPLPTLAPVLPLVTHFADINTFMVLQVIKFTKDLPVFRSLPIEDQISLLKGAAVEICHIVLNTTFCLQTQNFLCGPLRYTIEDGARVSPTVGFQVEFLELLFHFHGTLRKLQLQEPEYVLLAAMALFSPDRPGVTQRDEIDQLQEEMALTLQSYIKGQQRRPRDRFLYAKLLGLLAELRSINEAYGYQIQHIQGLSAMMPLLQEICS

Which “activation” value does the source give for `O=C(O)CCCOc1ccc(Cl)cc1Cl` here?
The value was 4.11%.

Which “activation” value does the source give for `CNC(=O)Oc1cccc(N=CN(C)C)c1` here?
Its value is -0.714%.

For `OCCCl`, which “activation” value is on record?
Its value is -0.0646%.

For `O=[N+]([O-])/C=C/c1ccccc1`, which Potency is on record?
Its Potency is “inactive”.

With `O=S(=O)(c1ccccc1)c1ccccc1` as the compound, how does the “activation” value read?
The value was 7.75%.

Which “activation” value does the source give for `Clc1ccc2ccccc2c1` here?
The value was -0.179%.

Which “activation” value does the source give for `Clc1ccccc1` here?
Its value is -1.93%.

With `O=C(O)c1ccc(=O)[nH]c1` as the compound, how does the “activation” value read?
The value was -1.05% [at 42.5 µM].

For `CCC[N+](CCC)(CCC)CCC`, which “activation” value is on record?
The value was 0.359%.

For `Cc1nc2ccccc2c(=O)n1-c1ccccc1Cl`, which “activation” value is on record?
The value was 10.3%.

For `CCCCC(CC)COC(=O)c1c(Br)c(Br)c(Br)c(Br)c1C(=O)OCC(CC)CCCC` (stereo not given), which “activation” value is on record?
Its value is -2.07% [at 42.5 µM].

Which “activation” value does the source give for `CC(C)C1(C)N=C(c2ncccc2C(=O)O)NC1=O` (stereo not given) here?
The value was 2.1%.

Which “activation” value does the source give for `O=S(=O)(Cl)Cl` here?
The value was -1.68%.

Which “activation” value does the source give for `Cc1ccccc1` here?
The value was -0.939%.

Which “activation” value does the source give for `Cc1ncc(C[n+]2csc(CCO)c2C)c(N)n1` here?
The value was -0.29%.

With `COP(=O)(OC)OC(Br)C(Cl)(Cl)Br` (stereo not given) as the compound, how does the Potency read?
Its Potency is “inactive”.

With `C=C(C)C(=O)OCCCCOC(=O)C(=C)C` as the compound, how does the “activation” value read?
The value was -3.44%.

For `C=CCc1ccc(OC(=O)Cc2ccccc2)c(OC)c1`, which “activation” value is on record?
The value was 6.87%.

system: not listed separately; assay: qHTS assay to identify small molecule antagonists of the estrogen related receptor signaling pathway with the pleiotropic PPARgamma coactivator (PGC) from Tox21 10K library - cell viability counter screen (AID 1224840; active = well fitted cell-killing curve with a large enough effect in the repeat runs, not every such curve was filed as active; also: nearly all actives have a fitted effect of over 40% in size; also: potency is read from the fitted curve at half-maximal effect); settings: PGC/ERR reporter cells viability, CellTiter-Fluor, 17.5 h; series mostly up to 92.4 µM; viability change, negative = cytotoxic: at the top concentration
How it was run: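 Here the PGC/ERR cells serve as a cytotoxicity control: they are exposed to compounds for 17.5 hours at 37 C, and live-cell signal is quantified using CellTiter-Fluor fluorescence.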

For `CN1C(=O)CN=C(c2ccccc2)c2cc([N+](=O)[O-])ccc21`, which “viability change, negative = cytotoxic” value is on record?
The value was -9.44% [at 42.5 µM].

With `C1CCNCC1` as the compound, how does the “viability change, negative = cytotoxic” value read?
Its value is -2.16%.

With `O=C(O)CCCOc1ccc(Cl)cc1Cl` as the compound, how does the Potency read?
Its Potency is “inactive”.

With `CNC(=O)Oc1cccc(N=CN(C)C)c1` as the compound, how does the “viability change, negative = cytotoxic” value read?
The value was -10.6%.

Which “viability change, negative = cytotoxic” value does the source give for `OCCCl` here?
The value was -0.659%.

For `O=[N+]([O-])/C=C/c1ccccc1`, which Potency is on record?
The Potency was 15.6 µM (active) and 24.3 µM (active).

Which “viability change, negative = cytotoxic” value does the source give for `O=S(=O)(c1ccccc1)c1ccccc1` here?
Its value is -2.48%.

With `O=C(NC(=O)c1cc(F)c(F)cc1Cl)Nc1cc(F)ccc1N1CCC(C(=O)O)CC1` as the compound, how does the “viability change, negative = cytotoxic” value read?
Its value is 3.77% [at 42.5 µM].

Which “viability change, negative = cytotoxic” value does the source give for `Clc1ccccc1` here?
Its value is 9.86%.

Which Potency does the source give for `O=C(O)COc1cc(Cl)c(Cl)cc1Cl` here?
The Potency was “inactive”.

With `SCc1ccccc1` as the compound, how does the “viability change, negative = cytotoxic” value read?
The value was 0.941%.

Which Potency does the source give for `CC(C)[C@@H](C(=O)O[C@@H](C#N)c1cccc(Oc2ccccc2)c1)c1ccc(Cl)cc1` here?
Its Potency is “inactive”.

Which “viability change, negative = cytotoxic” value does the source give for `O=C(O)C(O)C(O)C(=O)O` (stereo not given) here?
The value was 7.62%.

For `CCC[N+](CCC)(CCC)CCC`, which “viability change, negative = cytotoxic” value is on record?
The value was 0.277%.

For `CCCCCCCCn1sccc1=O`, which Potency is on record?
Its Potency is 30.7 µM (active) and 11.4 µM (active).

Which “viability change, negative = cytotoxic” value does the source give for `C[N+]1(CCC(C(N)=O)(c2ccccc2)c2ccccc2)CCCCC1` here?
Its value is 17.2% [at 42.5 µM].

With `CCCCC(CC)COC(=O)c1c(Br)c(Br)c(Br)c(Br)c1C(=O)OCC(CC)CCCC` (stereo not given) as the compound, how does the “viability change, negative = cytotoxic” value read?
Its value is 7.06% [at 42.5 µM].

For `CC(C)C1(C)N=C(c2ncccc2C(=O)O)NC1=O` (stereo not given), which “viability change, negative = cytotoxic” value is on record?
Its value is 1.78%.

For `O=S(=O)(Cl)Cl`, which “viability change, negative = cytotoxic” value is on record?
Its value is 1.94%.

With `Cc1ccccc1` as the compound, how does the “viability change, negative = cytotoxic” value read?
The value was 6.37%.

For `CCCC1CCCCN1` (stereo not given), which “viability change, negative = cytotoxic” value is on record?
Its value is 2.77% [at 42.5 µM].

For `CC1(C)[C@H](C(=O)O[C@H](C#N)c2cccc(Oc3ccccc3)c2)[C@@H]1C=C(Br)Br`, which Potency is on record?
Its Potency is “inactive”.

With `CCCC[P+](CC)(CCCC)CCCC` (tested in a mixture with another compound) as the compound, how does the “viability change, negative = cytotoxic” value read?
Its value is 2.11%.

Which “viability change, negative = cytotoxic” value does the source give for `O=C(O)C(F)(F)C(F)(F)C(F)(F)C(F)(F)C(F)(F)C(F)(F)C(F)(F)C(F)(F)F` here?
The value was -9.23%.

With `CCOP(=O)(O)C(N)=O` as the compound, how does the “viability change, negative = cytotoxic” value read?
Its value is 0.531%.

With `C[C@]12C=CC3=C4CCC(=O)C=C4CC[C@H]3[C@@H]1CC[C@@H]2O` as the compound, how does the Potency read?
The Potency was “inactive”.

With `CC(C)(C)NCC(O)c1ccccc1Cl` (stereo not given) as the compound, how does the “viability change, negative = cytotoxic” value read?
The value was 2.04% [at 42.5 µM].

For `O=C(NCNC(=O)NC1C(=O)NC(=O)N1CO)NC1C(=O)NC(=O)N1CO` (stereo not given), which “viability change, negative = cytotoxic” value is on record?
The value was 13.8%.

With `Cc1ncc(C[n+]2csc(CCO)c2C)c(N)n1` as the compound, how does the “viability change, negative = cytotoxic” value read?
Its value is 3.97%.

Which “viability change, negative = cytotoxic” value does the source give for `C=C(C)C(=O)OCCCCOC(=O)C(=C)C` here?
The value was 0.86%.

system: not listed separately; assay: qHTS assay to identify small molecule antagonists of the estrogen related receptor signaling pathway with the pleiotropic PPARgamma coactivator (PGC) from Tox21 10K library (AID 1224841; call rule not given here; also: actives are mostly falling curves and most rising ones were filed inactive; nearly all actives have a fitted effect of over 50% in size; also: potency is read from the fitted curve at half-maximal effect); settings: PGC/ERR reporter cell line, ONE-Glo luciferase, 18 h; series mostly up to 92.4 µM; activity, negative = inhibition: at the top concentration
How it was run: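 Each well held 2,000 PGC/ERR cells, pre-incubated six hours (37 C, 5% CO2). Test substances in DMSO were added by pin tool and left for 18 h at 37 C before luciferase detection by One-Glo.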

With `O=[N+]([O-])/C=C/c1ccccc1` as the compound, how does the “activity, negative = inhibition” value read?
The value was -110%.

For `O=S(=O)(c1ccccc1)c1ccccc1`, which “activity, negative = inhibition” value is on record?
The value was -2.07%.

For `Clc1ccccc1`, which “activity, negative = inhibition” value is on record?
The value was 5.3%.

Which Potency does the source give for `O=C(O)COc1cc(Cl)c(Cl)cc1Cl` here?
Its Potency is “inactive”.

For `O=C(O)c1ccc(=O)[nH]c1`, which “activity, negative = inhibition” value is on record?
Its value is 14.2% [at 42.5 µM].

For `CCCCCCCCn1sccc1=O`, which Potency is on record?
The Potency was 30.7 µM (active).

With `Cc1nc2ccccc2c(=O)n1-c1ccccc1Cl` as the compound, how does the “activity, negative = inhibition” value read?
Its value is -9.93%.

With `CC1(C)[C@H](C(=O)O[C@H](C#N)c2cccc(Oc3ccccc3)c2)[C@@H]1C=C(Br)Br` as the compound, how does the “activity, negative = inhibition” value read?
The value was -27.4%.

For `C[Si](Cn1cncn1)(c1ccc(F)cc1)c1ccc(F)cc1`, which Potency is on record?
The Potency was 39.8 µM (active) and 48.6 µM (active).

With `CC(C)(C)NCC(O)c1ccccc1Cl` (stereo not given) as the compound, how does the “activity, negative = inhibition” value read?
The value was 15.4% [at 42.5 µM].

With `C=CCc1ccccc1O` as the compound, how does the “activity, negative = inhibition” value read?
The value was 11.8%.

With `O=C(NCNC(=O)NC1C(=O)NC(=O)N1CO)NC1C(=O)NC(=O)N1CO` (stereo not given) as the compound, how does the “activity, negative = inhibition” value read?
Its value is 15.8%.

With `C=C(C)C(=O)OCCCCOC(=O)C(=C)C` as the compound, how does the “activity, negative = inhibition” value read?
The value was 4.34%.

system: not listed separately; assay: qHTS assay to identify small molecule agonists of the estrogen related receptor signaling pathway with the pleiotropic PPARgamma coactivator (PGC) from Tox21 10K library (AID 1224842); settings: PGC/ERR reporter cell line, luciferase ONE-Glo, 18 h; series mostly up to 92.4 µM; activation: at the top concentration; also: nearly all actives have a fitted effect of over 15% in size; also: potency is read from the fitted curve at half-maximal effect
How it was run: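 Luminescence from One-Glo (30 min, room temperature) measured after PGC/ERR cells had 18 h at 37 C with pinned compound (23 nL in DMSO). Cells had been seeded at 2,000 per well and pre-incubated 6 h.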

For `O=[N+]([O-])/C=C/c1ccccc1`, which Potency is on record?
The Potency was 9.85 µM (active) and 13.7 µM (active).

For `O=S(=O)(c1ccccc1)c1ccccc1`, which “activation” value is on record?
Its value is -0.159%.

With `Clc1ccccc1` as the compound, how does the “activation” value read?
The value was 1.73%.

Which Potency does the source give for `O=C(O)COc1cc(Cl)c(Cl)cc1Cl` here?
Its Potency is “inactive”.

For `O=C(O)c1ccc(=O)[nH]c1`, which “activation” value is on record?
The value was 4.38% [at 42.5 µM].

Which “activation” value does the source give for `CCC[N+](CCC)(CCC)CCC` here?
Its value is 2.35%.

For `CCCCCCCCn1sccc1=O`, which Potency is on record?
Its Potency is “inactive”.

For `Cc1nc2ccccc2c(=O)n1-c1ccccc1Cl`, which “activation” value is on record?
Its value is -3.01%.

With `CC1(C)[C@H](C(=O)O[C@H](C#N)c2cccc(Oc3ccccc3)c2)[C@@H]1C=C(Br)Br` as the compound, how does the Potency read?
Its Potency is “inactive”.

For `C[Si](Cn1cncn1)(c1ccc(F)cc1)c1ccc(F)cc1`, which Potency is on record?
The Potency was “inactive”.

For `CC(C)(C)NCC(O)c1ccccc1Cl` (stereo not given), which “activation” value is on record?
The value was 4.27% [at 42.5 µM].

Which “activation” value does the source give for `C=CCc1ccccc1O` here?
The value was 3.66%.

Which “activation” value does the source give for `O=C(NCNC(=O)NC1C(=O)NC(=O)N1CO)NC1C(=O)NC(=O)N1CO` (stereo not given) here?
Its value is 5.03%.

For `C=C(C)C(=O)OCCCCOC(=O)C(=C)C`, which “activation” value is on record?
The value was 1.32%.
